# Assay results as given in PubChem BioAssay (NCATS).
# Inconclusive results are not listed. Active and inactive are the calls of the source. Calls follow the shape of the dose curve; as a rule, active = well fitted inhibition curve with a large enough effect; inconclusive = small, poorly fitted or top-dose-only effect; inactive = flat fitted curve, though single readings scatter.
# Assay: P-glycoprotein substrates identified in KB-8-5-11 adenocarcinoma cell line, qHTS therapeutic library screen (AID 1346987); also: nearly all actives have a fitted effect of over 65% in size
# Conditions: KB-8-5-11 (P-gp overexpressing) viability, CellTiter-Glo, 72 h; series mostly up to 44.5 µM; activity change, negative = cytotoxicity: at the top concentration
# How it was run: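 Luminescence from CellTiter-Glo, read 5 min after addition, quantified survival of KB-8-5-11 (P-gp-overexpressing) cells exposed to compounds for 72 h. AC50 was derived from concentration-response curves.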
# % is scaled to controls: 0 for no effect and ±100 for the full control effect; potency is read from the fitted curve at half-maximal effect.
SMILES,outcome,"activity change, negative = cytotoxicity",Potency
N#C[C@@H]1CCCN1C(=O)CNC12CC3CC(CC(O)(C3)C1)C2,inactive,–,–
Cc1cc(C(=O)N2Cc3cnn(C)c3Nc3ccccc32)ccc1CNC(=O)N1CCC[C@H]1C(=S)N1CCCN(C)CC1,–,5.53% (inactive),–
CCc1c(C)nc2c(-c3cnn(-c4cc(CO)ccn4)c3)c[nH]n2c1=O,–,8.59% (inactive),–
CC(=O)OC1C(O)CC2(C)C(CCC(C)C23Cc2c(O)cc(CO)c(C=O)c2O3)C1(C)C (centres undefined),–,1.78% [at 17.3 µM] (inactive),–
O=S(=O)(c1ccccc1)c1cnc2c(N3CCNCC3)cccc2c1,–,-17.4% (inactive),–
CN(CCc1ccc(Nc2ncc(-c3cccnc3)s2)cc1)Cc1ccccc1,–,-26.2% (inactive),–
CN(C)C/C=C/C(=O)Nc1cccc(C(=O)Nc2ccc(Nc3nccc(-c4cccnc4)n3)cc2)c1,inactive,–,–
C[C@@H]1CC[C@]2(C(=O)O[C@@H]3O[C@H](CO)[C@@H](O)[C@H](O)[C@H]3O)CC[C@]3(C)C(=CCC4[C@@]5(C)C[C@@H](O)[C@H](O)[C@](C)(C(=O)O)C5CC[C@]43C)[C@@H]2[C@]1(C)O (some centres undefined),inactive [at 17.3 µM],–,–
Cc1ccc([N+](=O)[O-])cc1S(=O)(=O)N(C)/N=C/c1cnc2ccc(Br)cn12,–,–,231 nM (active)
CN(C)CCn1cc(S(=O)(=O)c2cccc(F)c2)c2cccnc21,–,-17.9% (inactive),–
CC[C@H](C)[C@H](NC(=O)[C@H]([C@@H](C)CC)N(C)C(C)=O)C(=O)N[C@H](C(=O)N[C@@H](CC(C)C)C(=O)[C@@]1(C)CO1)[C@@H](C)O,–,–,2590 nM (active)
CCC(C)C(=O)OC1CC(O)C23C4OCC5(C(O)CC2C1(C)C(O)O4)C3C(=O)C(O)C1(C)C(O)(c2ccoc2)CC2OC251 (centres undefined),inactive [at 17.3 µM],–,–
Cc1cnc(NC(=O)Nc2cc(Br)c(C)cc2OCC2CNCCO2)cn1 (centres undefined),–,–,8200 nM (active)
CN1c2ccccc2C(=O)N2CCC3c4ccccc4NC3C21 (centres undefined),–,–,2020 nM (active)
O=C(O)c1cccc(S(=O)(=O)N2CCc3ccccc3C2)c1,inactive,–,–
Cc1oc2ccccc2c1CNC(=O)NCc1cccs1,–,-6.09% (inactive),–
COc1ccc2cc(C(C)C(=O)Oc3ccc(C(N)=S)cc3)ccc2c1 (centres undefined),–,6.8% (inactive),–
CC(C)CC(=O)O[C@@H]1OC=C(CO[C@@H]2O[C@H](CO)[C@@H](O)[C@H](O)[C@H]2O)[C@H]2[C@@H]3O[C@H]3[C@@](O)(CO)[C@@H]12,inactive [at 17.3 µM],–,–
CC(=O)O[C@@](C)(C(=O)/C=C/C(C)(C)O)[C@H]1[C@H](O)C[C@@]2(C)[C@@H]3CC=C4[C@@H](C=C(O)C(=O)C4(C)C)[C@]3(C)C(=O)C[C@]12C,–,–,796 nM (active)
CC1CC2OC3(OC2C(C)(C)O)C1C1(C)CCC24CC25CCC(O[C@@H]2OC[C@@H](O)[C@H](O)[C@H]2O)C(C)(C)C5CC=C4C1(C)C3O (some centres undefined),inactive [at 17.3 µM],–,–

SMILES,outcome,"activity change, negative = cytotoxicity",Potency
CN1CCC(Nc2nc(Nc3ccc(Oc4ccccc4)cc3)c3c(=O)[nH]cc(Br)c3n2)CC1,–,–,4610 nM (active)
CC(=O)OC12COC1CC(O)C1(C)C(=O)C(O)C3=C(C)C(OC(=O)C(O)C(NC(=O)OC(C)(C)C)c4ccccc4)CC(O)(C(OC(=O)c4ccccc4)C21)C3(C)C (centres undefined),–,–,164 nM (active)
COc1cc(Br)c(Nc2nc(-c3c(C)nc4ncccn34)cs2)c(Br)c1,–,–,2310 nM (active)
COC1C(CO)OC(n2cnc3c(=O)[nH]cnc32)C1O (centres undefined),–,-6.65% (inactive),–
CC1=C(COC2OC(CO)C(O)C(O)C2O)C(C(CO)C(=O)O)CC1 (centres undefined),inactive,–,–
C/C=C(\C)C(=O)O[C@@H]1CC2[C@@H](CC=C3C[C@@H](O[C@H]4C[C@H](OC)[C@H](O[C@H]5C[C@H](OC)[C@H](O[C@@H]6O[C@H](C)[C@@H](O[C@H]7C[C@H](OC)[C@H](O[C@@H]8O[C@H](CO)[C@@H](O)[C@H](O)[C@H]8O)[C@@H](C)O7)[C@H](OC)[C@H]6O)[C@@H](C)O5)[C@@H](C)O4)CC[C@@]32C)[C@@]2(O)CC[C@H](C(C)=O)[C@@]12C (some centres undefined),inactive [at 9.29 µM],–,–
C=C1C[C@]23C[C@H]1CC[C@H]2[C@]1(C)CCC[C@@](C)(C(=O)O)[C@H]1[C@@H]3C(=O)O,inactive,–,–
Cn1nnc(-c2ccc(-c3ccc(N4C[C@H](CO)OC4=O)cc3F)cn2)n1,–,-10.6% (inactive),–
O=C(O)[C@H](Cc1ccc(Nc2nccc3ccncc23)cc1)NC1=C(Br)C(=O)C12CCCCC2,inactive,–,–
O=C(Nc1ccc(Cl)cc1F)c1ccccc1O,–,–,7310 nM (active)
O=C1CCC=CC1(O)C(=O)OCc1ccccc1O[C@@H]1O[C@H](CO)[C@@H](O)[C@H](O)[C@H]1O (some centres undefined),–,-6.72% [at 17.3 µM] (inactive),–
CC(C)C(C#N)O[C@@H]1O[C@H](CO[C@@H]2O[C@@H](C)[C@H](O)[C@@H](O)[C@H]2O)[C@@H](O)[C@H](O)[C@H]1O (some centres undefined),inactive [at 17.3 µM],–,–
CC(=O)NC1C(OC(C)(C)C2CCC3(C)C=C(C4CCC5C4(C)CC(O)C4OC(C(C)(C)O)CCC45C)CCC3O2)OC(CO)C(O)C1O (centres undefined),–,3.65% [at 17.3 µM] (inactive),–
CCOC(=O)c1sc(NC(=O)[C@H](C(C)C)n2c(=O)[nH]c3ccccc3c2=O)nc1C,–,-7.48% (inactive),–
C[C@@H]1CN(Cc2ncccn2)C[C@H]1c1nc2c(cnn2C2CCOCC2)c(=O)[nH]1,–,-2.62% (inactive),–
CCc1ccc(Cc2ccc3c(c2)[C@]2(OC3)O[C@H](CO)[C@@H](O)[C@H](O)[C@H]2O)cc1,inactive,–,–
O=C(CSc1nc2c(c(=O)n1-c1ccccc1)SCC2)Nc1ccc(-c2ccccc2)cn1,–,–,82 nM (active)
CC(=O)O[C@@H]1c2c(C)coc2C(=O)[C@@]23O[C@@H]2CC[C@H](C)[C@@]13C,–,-15.1% (inactive),–
C[C@@H]1C(=O)O[C@H]2C[C@]34[C@H]5C[C@@H](C(C)(C)C)[C@]36[C@@H](OC(=O)[C@H]6O)O[C@]4(C(=O)O5)[C@]21O,–,3.36% [at 17.3 µM] (inactive),–
